Common to all, as to assay: DAPPL (digital affinity profiling via proximity ligation, sequencing); 10 mM Tris-HCl pH 7.5, 50 mM NaCl, 1 mM DTT, 4% glycerol, room temperature, 30 min; GST-TFs on glutathione beads, 16-mer random dsDNA library, 0.1% formaldehyde crosslink after washing; high values mean tight binding
Common to all, as to details: protein: recombinant; tags: N-terminal GST; dsDNA, one strand shown

Assay [1] addresses T1, FLI1 (Homo sapiens, UniProt Q01543 1-452).
T1 sequence: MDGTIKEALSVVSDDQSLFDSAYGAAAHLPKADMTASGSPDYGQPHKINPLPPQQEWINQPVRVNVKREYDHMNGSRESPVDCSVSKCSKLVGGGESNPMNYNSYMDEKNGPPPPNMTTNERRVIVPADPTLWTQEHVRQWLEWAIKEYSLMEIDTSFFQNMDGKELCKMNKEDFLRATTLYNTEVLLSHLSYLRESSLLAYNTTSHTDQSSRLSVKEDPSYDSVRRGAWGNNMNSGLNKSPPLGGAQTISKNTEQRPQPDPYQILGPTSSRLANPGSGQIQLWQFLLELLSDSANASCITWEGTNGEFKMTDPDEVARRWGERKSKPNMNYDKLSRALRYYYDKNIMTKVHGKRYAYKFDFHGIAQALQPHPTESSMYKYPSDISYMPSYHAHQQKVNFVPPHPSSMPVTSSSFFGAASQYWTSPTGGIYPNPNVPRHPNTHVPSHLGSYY
The procedure, abridged:
(§1)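 GST fusions of human transcription factors were expressed in yeast and captured with glutathione beads. Once given DNA barcodes and pooled alongside a tag-only sample, they were incubated for 30 min at room temperature with 200 nmole of a random double-stranded 16-mer DNA library in Tris/NaCl/DTT/glycerol buffer, then washed, crosslinked (0.1% formaldehyde), proximity-ligated, PCR-amplified and sequenced on an Illumina NextSeq500. The binding signal of each hexamer is its read frequency for a factor divided by its frequency for the tag-only sample.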

For assay [2], the target named is T2, ELK1 (Homo sapiens, UniProt P19419 1-428).
T2 sequence: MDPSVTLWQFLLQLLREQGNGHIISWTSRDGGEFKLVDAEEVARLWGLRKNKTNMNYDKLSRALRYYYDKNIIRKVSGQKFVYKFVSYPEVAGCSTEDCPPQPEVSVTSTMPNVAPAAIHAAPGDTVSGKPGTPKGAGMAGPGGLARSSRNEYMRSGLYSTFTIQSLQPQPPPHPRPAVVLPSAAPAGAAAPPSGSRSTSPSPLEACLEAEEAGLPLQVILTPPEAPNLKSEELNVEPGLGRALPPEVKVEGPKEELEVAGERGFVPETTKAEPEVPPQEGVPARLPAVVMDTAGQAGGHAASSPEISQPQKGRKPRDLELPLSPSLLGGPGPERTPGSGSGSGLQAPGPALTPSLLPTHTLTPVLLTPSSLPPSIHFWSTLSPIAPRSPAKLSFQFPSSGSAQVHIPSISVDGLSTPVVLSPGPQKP
The gist of the method:
as §1

Assay [3] deals with T3, GABPA (Homo sapiens, UniProt Q06546 1-454).
T3 sequence: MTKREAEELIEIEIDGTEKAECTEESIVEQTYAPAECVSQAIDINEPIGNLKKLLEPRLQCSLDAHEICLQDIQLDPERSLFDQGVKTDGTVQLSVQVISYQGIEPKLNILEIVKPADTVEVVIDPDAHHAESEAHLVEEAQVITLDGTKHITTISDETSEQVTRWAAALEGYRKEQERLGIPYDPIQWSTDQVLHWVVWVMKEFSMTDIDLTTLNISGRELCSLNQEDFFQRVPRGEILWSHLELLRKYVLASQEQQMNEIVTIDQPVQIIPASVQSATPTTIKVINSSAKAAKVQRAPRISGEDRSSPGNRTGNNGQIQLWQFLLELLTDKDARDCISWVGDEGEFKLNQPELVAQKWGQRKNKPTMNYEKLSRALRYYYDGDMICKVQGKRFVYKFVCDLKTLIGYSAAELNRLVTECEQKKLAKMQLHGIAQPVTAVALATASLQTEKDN
The procedure, abridged: as §1

In assay [4] the target is T4, ERG (Homo sapiens, UniProt P11308 1-479).
T4 sequence: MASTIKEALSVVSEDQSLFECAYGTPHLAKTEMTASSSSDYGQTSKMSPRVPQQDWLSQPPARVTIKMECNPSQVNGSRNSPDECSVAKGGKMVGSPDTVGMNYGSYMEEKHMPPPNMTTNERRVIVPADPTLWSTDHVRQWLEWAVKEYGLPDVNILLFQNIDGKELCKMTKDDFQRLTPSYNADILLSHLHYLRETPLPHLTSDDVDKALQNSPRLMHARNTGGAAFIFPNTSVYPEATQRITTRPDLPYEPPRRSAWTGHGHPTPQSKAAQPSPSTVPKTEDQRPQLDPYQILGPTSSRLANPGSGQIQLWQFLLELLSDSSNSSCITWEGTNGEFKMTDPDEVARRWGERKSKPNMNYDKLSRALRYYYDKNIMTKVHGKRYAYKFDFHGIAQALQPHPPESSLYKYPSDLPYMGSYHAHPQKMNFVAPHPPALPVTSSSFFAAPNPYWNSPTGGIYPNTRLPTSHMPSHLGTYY
The procedure, abridged: as §1

For assay [5], the target named is ELF1 (Homo sapiens, UniProt P32519 1-619). The procedure, abridged:
as §1

The target in assay [6] is T5, EHF (Homo sapiens, UniProt Q9NZC4 1-300).
T5 sequence: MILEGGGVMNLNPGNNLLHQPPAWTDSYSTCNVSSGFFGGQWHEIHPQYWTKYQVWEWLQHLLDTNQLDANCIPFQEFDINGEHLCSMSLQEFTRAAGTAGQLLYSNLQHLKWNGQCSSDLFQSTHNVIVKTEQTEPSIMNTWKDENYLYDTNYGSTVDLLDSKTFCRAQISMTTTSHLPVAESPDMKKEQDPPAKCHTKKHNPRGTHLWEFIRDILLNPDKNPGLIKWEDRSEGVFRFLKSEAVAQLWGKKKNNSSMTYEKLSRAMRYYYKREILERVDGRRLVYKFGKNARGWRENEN
The procedure, abridged:
as §1

Assay [7] deals with SPI1 (Homo sapiens, UniProt P17947 1-270). The gist of the method: as §1
Assay [8] has as its target SPIB (Homo sapiens, UniProt Q01892 1-262). The procedure, abridged: as §1
Assay [9] concerns the target T6, FEV (Homo sapiens, UniProt Q99581 1-238).
T6 sequence: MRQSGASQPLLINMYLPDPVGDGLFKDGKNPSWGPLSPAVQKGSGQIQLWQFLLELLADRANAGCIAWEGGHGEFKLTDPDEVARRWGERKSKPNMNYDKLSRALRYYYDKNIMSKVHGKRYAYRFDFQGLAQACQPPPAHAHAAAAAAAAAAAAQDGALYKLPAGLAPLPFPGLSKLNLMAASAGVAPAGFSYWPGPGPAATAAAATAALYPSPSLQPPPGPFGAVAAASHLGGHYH
The procedure, abridged: as §1

The target of assay [10] is ETV5 (Homo sapiens, UniProt P41161 1-510). The procedure, abridged: as §1
Sequence of ETV5 (P41161 whole entry): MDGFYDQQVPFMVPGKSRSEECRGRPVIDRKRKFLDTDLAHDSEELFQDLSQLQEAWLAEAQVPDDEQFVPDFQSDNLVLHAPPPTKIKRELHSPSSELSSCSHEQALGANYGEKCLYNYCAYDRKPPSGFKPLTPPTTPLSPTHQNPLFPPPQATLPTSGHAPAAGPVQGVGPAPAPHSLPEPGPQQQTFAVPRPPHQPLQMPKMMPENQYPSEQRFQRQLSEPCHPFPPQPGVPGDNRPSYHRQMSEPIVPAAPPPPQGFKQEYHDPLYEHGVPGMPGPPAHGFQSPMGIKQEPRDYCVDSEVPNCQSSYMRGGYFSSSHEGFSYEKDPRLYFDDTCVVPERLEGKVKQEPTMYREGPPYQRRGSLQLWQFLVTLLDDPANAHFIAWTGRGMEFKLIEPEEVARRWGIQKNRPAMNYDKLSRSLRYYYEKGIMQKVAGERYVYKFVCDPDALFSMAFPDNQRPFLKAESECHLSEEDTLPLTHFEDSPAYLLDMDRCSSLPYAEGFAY
For assay [11], the target named is T7, SPIC (Homo sapiens, UniProt Q8N5J4 1-248).
T7 sequence: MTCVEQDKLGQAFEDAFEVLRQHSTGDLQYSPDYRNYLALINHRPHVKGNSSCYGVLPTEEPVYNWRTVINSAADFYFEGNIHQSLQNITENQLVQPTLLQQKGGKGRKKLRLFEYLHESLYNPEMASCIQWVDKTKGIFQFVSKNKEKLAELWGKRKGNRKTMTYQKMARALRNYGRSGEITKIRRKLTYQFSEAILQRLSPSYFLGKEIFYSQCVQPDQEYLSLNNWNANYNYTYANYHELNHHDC
The procedure, abridged: as §1

Assay [12] concerns the target ELF4 (Homo sapiens, UniProt Q99607 1-663). The procedure, abridged:
as §1

Assay [13] addresses T8, ELK4 (Homo sapiens, UniProt P28324-2 1-405).
T8 sequence: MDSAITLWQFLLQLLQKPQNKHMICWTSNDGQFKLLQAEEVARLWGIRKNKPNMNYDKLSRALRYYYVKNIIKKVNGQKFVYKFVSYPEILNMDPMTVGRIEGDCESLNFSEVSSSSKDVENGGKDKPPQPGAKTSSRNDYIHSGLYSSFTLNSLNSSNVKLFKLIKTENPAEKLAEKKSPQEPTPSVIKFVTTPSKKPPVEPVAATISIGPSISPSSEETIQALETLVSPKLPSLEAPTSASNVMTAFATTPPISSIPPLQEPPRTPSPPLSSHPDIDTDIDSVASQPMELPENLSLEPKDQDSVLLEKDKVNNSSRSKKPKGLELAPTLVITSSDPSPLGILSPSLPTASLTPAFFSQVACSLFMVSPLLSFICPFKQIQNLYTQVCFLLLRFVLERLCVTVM
The gist of the method: as §1

Assay [14] concerns the target T9, ETV2 (Homo sapiens, UniProt O00321 1-342).
T9 sequence: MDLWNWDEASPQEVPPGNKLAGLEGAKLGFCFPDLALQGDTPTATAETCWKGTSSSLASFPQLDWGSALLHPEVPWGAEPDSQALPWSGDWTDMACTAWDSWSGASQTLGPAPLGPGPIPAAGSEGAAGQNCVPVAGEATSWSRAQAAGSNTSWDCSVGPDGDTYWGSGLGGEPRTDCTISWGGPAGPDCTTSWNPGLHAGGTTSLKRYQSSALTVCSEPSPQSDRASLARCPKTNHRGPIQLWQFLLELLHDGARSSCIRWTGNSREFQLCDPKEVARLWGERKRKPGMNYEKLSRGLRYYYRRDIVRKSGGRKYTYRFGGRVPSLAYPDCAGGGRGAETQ
The procedure, abridged:
as §1

Assay [15] addresses T10, ELF3 (Homo sapiens, UniProt P78545 1-371).
T10 sequence: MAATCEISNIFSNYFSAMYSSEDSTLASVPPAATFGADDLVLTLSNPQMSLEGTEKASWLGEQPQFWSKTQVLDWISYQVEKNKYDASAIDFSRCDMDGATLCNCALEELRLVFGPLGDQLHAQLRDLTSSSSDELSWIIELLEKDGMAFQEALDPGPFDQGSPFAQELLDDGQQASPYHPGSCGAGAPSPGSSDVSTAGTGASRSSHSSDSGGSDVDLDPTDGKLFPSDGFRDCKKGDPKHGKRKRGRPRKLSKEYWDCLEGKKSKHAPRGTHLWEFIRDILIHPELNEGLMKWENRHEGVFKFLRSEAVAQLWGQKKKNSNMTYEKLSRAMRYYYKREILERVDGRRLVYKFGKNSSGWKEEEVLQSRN
The gist of the method: as §1

In assay [16] the target is ETV1 (Homo sapiens, UniProt P50549 1-477). The procedure, abridged: as §1
Sequence of ETV1 (P50549 whole entry): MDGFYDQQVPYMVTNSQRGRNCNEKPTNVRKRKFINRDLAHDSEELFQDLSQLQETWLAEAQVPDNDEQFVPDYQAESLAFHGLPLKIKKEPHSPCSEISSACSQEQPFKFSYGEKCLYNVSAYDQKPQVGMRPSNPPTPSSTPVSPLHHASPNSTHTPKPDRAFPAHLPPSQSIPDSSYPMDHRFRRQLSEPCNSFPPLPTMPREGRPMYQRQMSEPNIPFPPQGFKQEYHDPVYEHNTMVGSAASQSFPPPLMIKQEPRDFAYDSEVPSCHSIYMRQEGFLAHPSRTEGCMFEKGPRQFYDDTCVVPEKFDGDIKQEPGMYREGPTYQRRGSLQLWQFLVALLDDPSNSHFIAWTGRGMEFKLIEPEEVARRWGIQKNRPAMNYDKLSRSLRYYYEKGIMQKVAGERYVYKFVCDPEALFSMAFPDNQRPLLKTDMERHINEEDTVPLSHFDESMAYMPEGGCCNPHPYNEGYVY
Assay [17] deals with T11, ELK3 (Homo sapiens, UniProt P41970 1-407).
T11 sequence: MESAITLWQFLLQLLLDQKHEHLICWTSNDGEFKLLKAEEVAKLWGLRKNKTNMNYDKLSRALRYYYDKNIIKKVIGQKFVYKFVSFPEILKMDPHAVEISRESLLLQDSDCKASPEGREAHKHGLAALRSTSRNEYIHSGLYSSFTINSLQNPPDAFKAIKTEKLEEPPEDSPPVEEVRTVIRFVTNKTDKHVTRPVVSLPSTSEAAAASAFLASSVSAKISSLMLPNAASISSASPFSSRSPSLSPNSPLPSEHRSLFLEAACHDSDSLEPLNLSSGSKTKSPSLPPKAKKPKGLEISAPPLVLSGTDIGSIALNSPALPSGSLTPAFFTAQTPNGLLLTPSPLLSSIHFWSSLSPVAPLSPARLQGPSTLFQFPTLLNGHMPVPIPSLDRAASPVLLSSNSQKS
The gist of the method:
as §1

Drawing on article PMC7862700, “An all-to-all approach to the identification of sequence-specific readers for epigenetic DNA modifications on cytosine”, this text covers binding signal for 2 sequences.

Sequence of SPIB (Q01892 whole entry): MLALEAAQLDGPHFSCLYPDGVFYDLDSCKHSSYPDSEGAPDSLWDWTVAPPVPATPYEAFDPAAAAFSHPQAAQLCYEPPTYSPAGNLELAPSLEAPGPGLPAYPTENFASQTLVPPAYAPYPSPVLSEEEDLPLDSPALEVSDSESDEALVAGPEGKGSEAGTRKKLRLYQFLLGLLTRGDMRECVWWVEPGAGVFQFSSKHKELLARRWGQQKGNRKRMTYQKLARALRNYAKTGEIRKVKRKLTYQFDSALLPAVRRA
Sequence of ELF1 (P32519 whole entry): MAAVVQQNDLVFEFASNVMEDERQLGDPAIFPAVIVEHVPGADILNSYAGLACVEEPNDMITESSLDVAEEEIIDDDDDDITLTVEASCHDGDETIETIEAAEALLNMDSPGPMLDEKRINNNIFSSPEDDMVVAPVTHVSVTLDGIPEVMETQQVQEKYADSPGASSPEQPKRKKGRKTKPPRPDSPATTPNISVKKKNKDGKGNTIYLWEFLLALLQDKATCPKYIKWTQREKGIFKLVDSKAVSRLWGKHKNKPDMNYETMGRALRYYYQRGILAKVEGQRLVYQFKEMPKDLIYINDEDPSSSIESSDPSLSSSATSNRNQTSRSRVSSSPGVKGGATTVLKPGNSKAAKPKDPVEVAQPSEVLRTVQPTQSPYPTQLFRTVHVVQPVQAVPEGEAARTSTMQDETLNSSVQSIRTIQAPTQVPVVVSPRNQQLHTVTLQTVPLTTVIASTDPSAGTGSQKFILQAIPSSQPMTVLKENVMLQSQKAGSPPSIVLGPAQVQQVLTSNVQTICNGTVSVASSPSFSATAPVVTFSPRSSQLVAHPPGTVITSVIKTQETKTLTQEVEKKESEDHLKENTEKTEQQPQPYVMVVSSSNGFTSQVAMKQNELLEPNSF
Sequence of ELF4 (Q99607 whole entry): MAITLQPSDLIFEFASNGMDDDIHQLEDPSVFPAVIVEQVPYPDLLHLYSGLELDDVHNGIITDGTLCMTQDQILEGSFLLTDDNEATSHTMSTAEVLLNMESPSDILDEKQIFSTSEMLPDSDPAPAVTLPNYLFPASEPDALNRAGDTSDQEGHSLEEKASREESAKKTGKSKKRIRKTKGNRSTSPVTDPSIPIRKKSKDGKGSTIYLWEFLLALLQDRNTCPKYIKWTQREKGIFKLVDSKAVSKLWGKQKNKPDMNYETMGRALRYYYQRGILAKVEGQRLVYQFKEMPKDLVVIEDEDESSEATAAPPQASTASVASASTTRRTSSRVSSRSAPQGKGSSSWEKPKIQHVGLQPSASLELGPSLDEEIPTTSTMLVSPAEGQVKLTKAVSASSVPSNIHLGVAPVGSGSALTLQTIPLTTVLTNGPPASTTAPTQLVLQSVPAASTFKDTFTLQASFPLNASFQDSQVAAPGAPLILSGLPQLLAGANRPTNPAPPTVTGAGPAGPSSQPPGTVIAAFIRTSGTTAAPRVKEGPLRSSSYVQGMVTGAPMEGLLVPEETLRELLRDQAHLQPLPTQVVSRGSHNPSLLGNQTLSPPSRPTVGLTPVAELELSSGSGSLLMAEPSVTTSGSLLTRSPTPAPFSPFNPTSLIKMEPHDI

In the case of AGTGTT, the binding signal is 1.05 fold enrichment (6-mer frequency, TF over GST control) in assay [1]; 1.16 fold enrichment (6-mer frequency, TF over GST control) in assay [2]; 1.14 fold enrichment (6-mer frequency, TF over GST control) in assay [3]; 1.15 fold enrichment (6-mer frequency, TF over GST control) in [4]; 1.08 fold enrichment (6-mer frequency, TF over GST control) in [5]; 1.02 fold enrichment (6-mer frequency, TF over GST control) in assay [6]. Besides, the binding signal in assay [7] was 1.32 fold enrichment (6-mer frequency, TF over GST control); in [8], 1.15 fold enrichment (6-mer frequency, TF over GST control); in assay [9], 1.02 fold enrichment (6-mer frequency, TF over GST control); in assay [10], 1.06 fold enrichment (6-mer frequency, TF over GST control); in [11], 1.18 fold enrichment (6-mer frequency, TF over GST control); in assay [12], 1.05 fold enrichment (6-mer frequency, TF over GST control). Also, the binding signal in assay [13] is 1.08 fold enrichment (6-mer frequency, TF over GST control); in [14], 1.07 fold enrichment (6-mer frequency, TF over GST control); in assay [15], 1.26 fold enrichment (6-mer frequency, TF over GST control); in [16], 1.06 fold enrichment (6-mer frequency, TF over GST control).
In the case of CCCAAC, the binding signal in assay [1] is 1.13 fold enrichment (6-mer frequency, TF over GST control); in assay [2], 1.14 fold enrichment (6-mer frequency, TF over GST control); in assay [3], 1.09 fold enrichment (6-mer frequency, TF over GST control); in assay [4], 1.15 fold enrichment (6-mer frequency, TF over GST control); in [5] it was 1.13 fold enrichment (6-mer frequency, TF over GST control); in assay [6], 1.16 fold enrichment (6-mer frequency, TF over GST control). The binding signal in assay [7] is 1.07 fold enrichment (6-mer frequency, TF over GST control); in [8], 1.11 fold enrichment (6-mer frequency, TF over GST control); in [17], 1.02 fold enrichment (6-mer frequency, TF over GST control); in assay [9], 1.17 fold enrichment (6-mer frequency, TF over GST control); in assay [10] it was 1.11 fold enrichment (6-mer frequency, TF over GST control); in assay [11] it was 1.17 fold enrichment (6-mer frequency, TF over GST control). Besides, the binding signal was 1.22 fold enrichment (6-mer frequency, TF over GST control) in assay [12]; 1.18 fold enrichment (6-mer frequency, TF over GST control) in assay [13]; 1.03 fold enrichment (6-mer frequency, TF over GST control) in [14]; 1.17 fold enrichment (6-mer frequency, TF over GST control) in assay [15]; 1.13 fold enrichment (6-mer frequency, TF over GST control) in assay [16].
